Screens as filed in PubChem BioAssay.
ATXN viability – viability counter-screen for ATXN expression inhibitors | S2 cells (HEK-293 line with an ATXN2-luciferase reporter) viability, CellTiter-Fluor protease fluorescence, 24 h | Potency, µM (series often up to 56.7 µM), actives largely listed as cytotoxic | 400,000 compounds, 0.49% hits | AID 651635; note: nearly all actives have a fitted effect of over 40% in size
KB-V1 cytotox – kills drug-selected multidrug resistant KB-V1 cells | 400,000 compounds, 3.4% hits | KB-V1 MDR cells viability, CellTiter-Glo, 72 h | Potency, µM (highest dose often 46.1 µM), most hits filed as cytotoxic | AID 1347076; note: % is set by controls: 0 for no effect and ±100 for the full control effect; nearly all actives have a fitted effect of over 60% in size
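Readout: CellTiter-Glo luminescence, 10 min after addition. Cells: KB-V1 MDR subline, 72 h at 37 degrees C with compound. Analysis: corrected, normalized data fitted to concentration-effect curves.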
HT1080 IDH1KD tx – HT-1080 IDH1 knockdown cell toxicity (counter line). AID 686971. 360,000 compounds, 2% hits. HT-1080 IDH1 knockdown viability, ATP luminescence, 48 h. Potency, µM (series often up to 46.1 µM), for inactives: at the highest dose activity, negative = toxicity, hits mostly cytotoxic;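 note: 0% = DMSO wells and -100% = cell-free medium wells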
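Assay cells: HT-1080 with IDH1 knockdown, 750 per well, RPMI/5% FBS. Exposure: 48 h at 37 °C following 2 h pre-incubation. Read: CellTiter-Glo luminescence; fitted concentration-response, curve class assigned.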
ATXN2 expr inh – inhibitors of ATXN2 expression; Potency, µM (top dose mostly 57 µM), for inactives: at the highest dose activity change, negative = inhibition, actives largely listed as inhibitors; 360,000 compounds, 0.72% hits; HEK-293 ATXN2-luciferase reporter, luminescence, 24 h; AID 1745845; note: % is set by controls: 0 for no effect and ±100 for the full control effect; nearly all actives have a fitted effect of over 55% in size
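ATXN2-luciferase reporter cells (luciferase flanked by upstream and downstream ATXN2 gene portions) were treated 24 h at 37 °C with compounds at up to 57 uM. SteadyGlo luminescence gave expression; GF-AFC fluorescence gave viability.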
KB-3-1 cytotox – kills parental KB-3-1 adenocarcinoma cells. KB-3-1 viability, CellTiter-Glo ATP luminescence, 72 h. Potency, µM (doses to about 46.1 µM), hits mostly cytotoxic. 400,000 compounds, 1.4% hits. AID 1347075; note: % is set by controls: 0 for no effect and ±100 for the full control effect; nearly all actives have a fitted effect of over 60% in size
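Here the drug-naive KB-3-1 line serves as comparator for MDR sub-line selectivity; cells received compound titrations, 72 h at 37 °C, then CellTiter-Glo readout.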
HT1080-NT tox – kills 2HG-producing HT-1080-NT fibrosarcoma cells; HT-1080-NT fibrosarcoma viability, CellTiter-Glo ATP luminescence, 48 h; Potency, µM (series often up to 46.1 µM), inactives show top-dose activity, negative = less viability, actives largely listed as cytotoxic; 360,000 compounds, 1.6% hits; AID 686970;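 note: NT is the 2HG producing partner of a matched IDH1 knockdown line; 0% = DMSO-treated cells and -100% = media-only wells without cells; nearly all actives have a fitted effect of over 55% in size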
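HT-1080-NT; 750 cells/well; 5% FBS RPMI; 48 h compound, 37 degrees C; CellTiter-Glo luminescence; curve fitting and curve-class assignment.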
* = called active by the depositor; i = inactive; ? = inconclusive; . = no result given; ! = not active in a repeat. This is a sample that favours compounds with a hit; in the whole collection about 6.2% have one here. Calls come from the whole dose curve; as a rule, active = well fitted curve in the direction sought with a large enough effect; inconclusive = small, poorly fitted or top-dose-only effect, or another doubt; inactive = no such curve, though single readings can be large; an effect the other way counts as inactive or inconclusive. Potency is the fitted concentration of half-maximal effect.

SMILES	ATXN viability	KB-V1 cytotox	HT1080 IDH1KD tx	ATXN2 expr inh	KB-3-1 cytotox	HT1080-NT tox
CCCCCCCCOC(=O)c1c(CSC(=N)N)n(C)c2cc(Br)c(OC(C)=O)cc12	32µM*	?	?	.	i	?
CCC(=O)N1c2ccc(S(=O)(=O)N3CCN(c4ccccc4)CC3)cc2CC1C (stereo not drawn)	i	i	.	-15%	i	.
CCOc1cccc(-c2nnc3sc(COc4ccc(Cl)cc4)nn23)c1	i	?	-3%	-14%	21µM*	8%
CCCCNC(=O)c1sc2ncnc(NCC3CCCO3)c2c1C (stereo not drawn)	i	.	.	.	.	.
O=C(Nc1ccc2c(c1)OCO2)C1Cc2c(-c3ccncc3)ccnc2O1 (stereo not drawn)	i	i	9%	12%	i	22%
Cc1cccc(N2CCN(C(=O)NC3CCCCC3)CC2C)c1 (stereo not drawn)	?	i	15%	22µM*	i	0%
Cc1ccc(-n2ncc3c(=O)n(CC(=O)N4CCCc5ccccc54)cnc32)cc1C	?	18µM*	-10%	-11%	i	-1%
C=C[C@@H]1c2ccccc2N(S(=O)(=O)c2ccc(C)cc2)[C@H](c2ccc(OC(C)=O)cc2)C1(C#N)C#N	?	?	?	?	18µM*!	?
COc1ccc(C(=O)NCCCNC(=O)c2cccnc2)cc1Br	i	i	10µM*	0%	i	?
C(=C\c1ccccc1)/CN1CCN(C(c2ccnc3ccccc23)c2nnnn2C2CCCC2)CC1 (stereo not drawn)	?	15µM*	?	-26%	i	-29%
C=CCSC1=C(C#N)C(c2ccccc2Cl)C(C(=O)c2cccs2)C(O)(C(F)(F)F)N1 (stereo not drawn)	i	16µM*	-16%	-19%	?	-11%
COc1cc2nc(N3CCCN(C)CC3)nc(OC3CCN(C)CC3)c2cc1OC	.	i	.	.	i	.
O=C(O)c1ccccc1NC(c1ccccc1)c1ccc2cccnc2c1O (stereo not drawn)	?	?	8.2µM*	?	?	-22%
O=C(NCc1ccc(Cl)cc1)c1ccccc1CCc1ccccc1	?	21µM*	-6%	-7%	i	-2%
O=C(CCn1c(=O)c2ccccc2n(Cc2ccc(F)cc2Cl)c1=O)NCc1ccc2c(c1)OCO2	i	i	.	12%	i	.
COc1ccc(OC)c(NS(=O)(=O)c2ccc(NC(=O)c3ccc(NS(C)(=O)=O)cc3)cc2)c1	i	i	8%	-16%	16µM*	1%
Cc1cccc(C(=O)OC(C)C(=O)N2CCc3ccccc3C2)c1C (stereo not drawn)	?	18µM*	0%	4%	i	0%
COc1ccc(CCNC(=O)COc2ccc(-c3ccc(C#N)cc3)cc2)cc1	i	i	1%	2%	i	-6%
Cc1ccc(NC(=O)CSc2nn(-c3ccccc3)c(=S)s2)cc1S(=O)(=O)N(C)C	i	6.5µM*	?	-25%	?	-15%
CC(=O)c1ccc(Nc2nc(-c3sc(C)nc3C)cs2)cc1	?	12µM*	2.9µM*	.	?	?
Brc1ccc2nc(-c3ccco3)c(Cc3ccccc3)n2c1	?	i	?	3%	i	?
Cc1ccnc(SCCn2c(N3CCCCC3)nc3c2c(=O)n(C)c(=O)n3C)n1	?	18µM*	10%	5%	i	13%
Cc1cc(NC(=O)CSc2nc3cc(Cl)ccc3o2)no1	i	i	-15%	-4%	?	-2%
COc1ncnc2c1ncn2CCCNC1CCN(Cc2ccccc2)CC1	i	i	-13%	-10%	i	-7%
C/C(=N\NC(=O)c1cccc(N/N=C(\C)c2ccco2)c1)c1ccco1	?	?	3%	.	i	4%
SMILES	ATXN viability	KB-V1 cytotox	HT1080 IDH1KD tx	ATXN2 expr inh	KB-3-1 cytotox	HT1080-NT tox
CCCCC(O)/C=C(C)/C=C/C=C/C(=O)N1CCCC1=O (stereo not drawn)	i	.	.	15%	.	.
FC(F)(F)c1cc(CCN2CCNC[C@@H]2c2ccccc2)cc(C(F)(F)F)c1	35µM*	i	-12%	?	i	0%
CCc1sc2nc(SCC(=O)Nc3cc(C)on3)n(-c3cccc(OC)c3)c(=O)c2c1C	?	1.6µM*	-23%	?	i	-24%
CNC(=O)C1CCC(Cn2c(=O)c3sccc3n(CC(=O)Nc3cc(C)cc(C)c3)c2=O)CC1 (stereo not drawn)	i	?	.	0%	i	.
COc1cccc(C(=O)NCC2Cc3cccc(-c4nc(C)cnc4C)c3O2)c1OC (stereo not drawn)	i	.	.	.	.	.
COc1ccc(OC)c(CNC(=O)c2cc3c(-c4ccc(OC)c(OC)c4)nn(C)c3s2)c1	?	?	.	0%	i	.
N#C/C(=C/c1ccc(N2CCOCC2)o1)c1ccc(Br)cc1	i	18µM*	?	-1%	?	?
Cc1ccc2nc(CSc3nc(C)ccc3C#N)[nH]c2c1	.	i	16µM*	2.2µM*	i	18µM*
CCOc1ccc(NC(=O)Cn2nc(CC)n3c(cc4sccc43)c2=O)cc1	.	i	.	.	i	.
CCCN(CCC)S(=O)(=O)c1ccc(NC(=O)c2cc(C(=O)OC)cc([N+](=O)[O-])c2)cc1	i	10µM*	-4%	-3%	i	-7%
COc1ccc(C(=O)N[C@H](C(=O)Nc2nc3ccccc3[nH]2)C(C)C)cc1	.	16µM*	5.8µM*	-13%	2.1µM*	5.8µM*
Cc1noc(C)c1COC(=O)c1cc(=O)[nH]c2ccccc12	i	5.8µM*	-2%	5%	?	0%
COC(=O)c1cc(CSc2nc3ccccc3[nH]2)oc1C	i	2.9µM*	-4%	18%	21µM*	0%
CC(C)c1nn2c(=O)cc(COC(=O)c3cccs3)nc2s1	i	i	.	3%	i	.
Cc1cnc(C)c(-c2cc(F)cc3c2OC(CNC(=O)CN2CCCC2)C3)n1 (stereo not drawn)	i	.	.	.	.	.
O=C(NCC1CC1)C1Cc2c(-c3cccc(F)c3)ccnc2O1 (stereo not drawn)	i	i	6%	12%	i	?
Cc1cc(C(=O)N/N=C/c2cccc3ccccc23)c(C)o1	i	i	-4%	16%	i	-9%
